Key:
Settings in all cases: concentration: 1 μM,replicates: in singlicate; n = 1
NIM1 = tested on: T1, NIM1
T1 construct: gene MGC42105

NLK = tested on: NLK
OSR1 = tested on: T2, OSR1
T2 construct: gene OXSR1

PAK1 = tested on: PAK1
PAK2 = tested on: PAK2
PAK3 = tested on: PAK3
PAK4 = tested on: PAK4
PAK6 = tested on: PAK6
PAK7 = tested on: PAK7
PCTK1 = tested on: T3, PCTK1
T3 construct: gene CDK16
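Further: KINOMEscan kinase panel screen.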

| SMILES | %Inh (NIM1) [%] | %Inh (NLK) [%] | %Inh (OSR1) [%] | %Inh (PAK1) [%] | %Inh (PAK2) [%] | %Inh (PAK3) [%] | %Inh (PAK4) [%] | %Inh (PAK6) [%] | %Inh (PAK7) [%] | %Inh (PCTK1) [%] |
| --- | --- | --- | --- | --- | --- | --- | --- | --- | --- | --- |
| Cc1ccc(Nc2ccnc(Nc3ccc4c(c3)CS(=O)(=O)C4)n2)cc1O.Cl [GW579362] | 17 | 97.5 | 46 | 26 | 29 | 20 | 0 | 28 | 56 | 17 |
| COc1cccc(C2=C(Nc3cccc(Cl)c3)C(=O)NC2=O)c1 [SB-341556] | 3 | 5 | 27 | 4 | 19 | 100 | 0 | 0 | 8 | 9 |
| Cc1ccc(C(=O)Nc2ccc(Oc3ccc4nc(NC(=O)C5CC5)cn4c3)c(F)c2)c(=O)n1-c1ccccc1 | 0 | 7 | 0 | 0 | 2 | 12 | 0 | 8 | 0 | 0 |
| CC(C)c1nc(-c2cccc(NS(=O)(=O)c3ccccc3)c2)c(-c2ccnc(Nc3ccc4c(c3)CN(C)CC4)n2)s1 [GSK1649598] | 29 | 98.1 | 14 | 39 | 25 | 88 | 0 | 10 | 3 | 100 |
| Cn1ccc2ncnc(Oc3ccc(NC(=O)Nc4cc(C(C)(C)C)on4)c(Cl)c3)c21 | 0 | 67 | 20 | 20 | 23 | 46 | 8 | 1 | 0 | 27 |
| CC(=O)Nc1ccc(-c2cc3ncnc(SCC(=O)O)c3s2)cc1 | 0 | 0 | 7 | 0 | 0 | 0 | 0 | 0 | 8 | 28 |
| COc1cccc(OC)c1C(=O)Nc1cccc(-c2nn3ccccc3c2-c2ccnc(Nc3cccc(F)c3)n2)c1 [GSK361065] | 0 | 90 | 0 | 6 | 10 | 0 | 10 | 24 | 0 | 0 |
| Cn1ccc2ncnc(Oc3ccc(NC(=O)Nc4cccc(C(F)(F)F)c4)c(F)c3)c21 | 0 | 18 | 0 | 14 | 12 | 0 | 6 | 0 | 0 | 0 |
| CS(=O)(=O)c1cccc(CNc2nc(Nc3ccc4c(c3)[C@@H]3C[C@@H]4CNC3=O)ncc2C(F)(F)F)c1 | 0 | 0 | 48 | 5 | 12 | 0 | 0 | 18 | 20 | 0 |
| Cl.Cl.NC[C@H](CC1CCCCC1)NC(=O)c1ccc(-c2ccnc3[nH]ccc23)s1 [GSK1581428] | 14 | 12 | 19 | 22 | 38 | 94.8 | 34 | 62 | 68 | 6 |
| O=c1[nH]cc(-c2ccc(O)cc2)c2sc(-c3ccncc3)cc12 [GSK1033723] | 4 | 11 | 3 | 14 | 5 | 11 | 0 | 4 | 5 | 1 |
| Cc1cccc2c(-c3ccncc3)c(-c3ccc(F)cc3)nn12.Cl [GW461487] | 10 | 65 | 0 | 24 | 8 | 100 | 0 | 0 | 0 | 0 |
| Cl.c1ccc(Oc2ccc(Nc3ccnc4cc(-c5ccc(CN6CCNCC6)o5)ccc34)cc2)nc1 [GW567142] | 0 | 15 | 0 | 7 | 0 | 0 | 0 | 0 | 0 | 1 |
| COc1ccc(Nc2nccc(N3CCC(NC(=O)c4cccc(C#N)c4)C3)n2)cc1 (centres unmarked) [GSK1379730] | 0 | 0 | 0 | 0 | 0 | 24 | 0 | 0 | 0 | 3 |
| CC(C)S(=O)(=O)N1CCN(Cc2ccc3c(c2)nc(NC(=O)c2ccsc2)n3C[C@H](O)c2ccccc2)CC1 [GW635815] | 20 | 0 | 10 | 22 | 27 | 15 | 44 | 9 | 35 | 0 |
| COc1cc(Nc2nccc(N3CCC(NC(=O)c4cccc(C#N)c4)C3)n2)cc(OC)c1OC (centres unmarked) [GSK1379751] | 16 | 7 | 2 | 2 | 0 | 0 | 0 | 0 | 1 | 0 |
| Cn1ccc2ncnc(Oc3ccc(NC(=O)Nc4ccnc(C(F)(F)F)c4)c(Cl)c3)c21 | 0 | 14 | 0 | 23 | 13 | 100 | 7 | 0 | 0 | 21 |
